# Source: PubChem BioAssay AID588346 (National Center for Advancing Translational Sciences (NCATS), 2011)
# Inconclusive results are not listed. Unmarked numbers belong to inactive results. Calls of active or inactive are those of the source. Calls come from the whole dose curve; as a rule, active = well fitted curve in the direction sought with a large enough effect; inconclusive = small, poorly fitted or top-dose-only effect, or another doubt; inactive = no such curve, though single readings can be large or run the other way.
# Test: qHTS Assay for Inhibitors of Histone Lysine Methyltransferase G9a: Hit Confirmation in b-rIgG Counterscreen
# Conditions: AlphaScreen b-rIgG bead counterscreen, signal interference; series mostly up to 55.7 µM; activity change, negative = inhibition: at the top concentration
# Description: Methylated lysines, on the N-terminal tails of histone proteins serve as epigenetic markers to recruit factors that can then modify local chromatin structure to lead to functional consequences. G9a and other members of the SUV39 family of the SET domain-containing superfamily of histone lysine methyltransferases (HMT) have been identified to specifically methylate Lys9 of histone H3 (H3K9). G9a catalyzes the mono- and di-methylation of H3K9 in mammalian euchromatic regions, where the resulting H3K9me2 is indicative of transcriptional repression. […] The inhibition of G9a will result in transcriptional activation and work synergistically with DNA methyltransferase and histone deacetylase inhibitors, to kill cancer cells. This qHTS assay for identification of G9a inhibitors is a chemiluminescence based AlphaScreen (PerkinElmer). Methylation of biotinylated-histone peptide is measured through specific antibody-based detection, in conjunction with streptavidin-coated donor and anti-IgG antibody-coated acceptor beads. The method is particularly well suited for detection of inhibitors acting by the desired histone peptide competitive mechanism and is applicable to testing other HMTs. Although AlphaScreen has significant advantages with its utility in a variety of epigenetic target assays, the primary screening data provided in this deposition should be used with caution due to the prevalence of screening artifacts. Because an AlphaScreen counterscreen is highly recommended to be run against any putative actives to eliminate non specific artifacts, this assay was used as a counterscreen. Quinn et al. A chemiluminescence-based method for identification of histone lysine methyltransferase inhibitors. Mol Biosyst 6(5): 782-8. 2010. PMID: 20567762 [2] Baell,Holloway. New substructure filters for removal of pan assay interference compounds (PAINS) from screening libraries and for their exclusion in bioassays. J Med Chem. 53(7):2719-40. 2010. PMID: 20131845 NIH Chemical Genomics Center [NCGC] NIH Molecular Libraries Probe Production Network [MLPCN] MLPCN Grant: MH084681-02 Assay Submitter (PI): Structural Genomic Consortium - Toronto, Peter Brown
# Biotinylated rabbit-IgG (b-rIgG) (Santa Cruz Biotechnology, Inc., Santa Cruz, CA) was added to 1,536-well plates in a 3 uL dispense. Compounds were added in a 23 nL pin-transfer step, and plates were incubated at room temperature for 15 min. Streptavidin-coated donor and anti-rIgG acceptor AlphaScreen beads were added (1 uL) for final concentrations of 20 ug/mL each bead and 1 nM b-rIgG, and plates read on the Envision after a 15 min incubation at room temperature in the dark.
SMILES,"activity change, negative = inhibition",Potency
CCN1CCc2nc(N)oc2CC1,-6.81%,–
CC(C)N(CCC(=O)c1ccc2ccccc2c1)Cc1ccccc1,41.7%,–
Ic1ccc(N2CCN(Cc3c[nH]c4ncccc34)CC2)cc1,3.83%,–
CCCCOC(=O)Cn1c2ccc(OC)cc2c2nc3ccccc3nc21,16.2%,–
CCCC(=O)N1CCN(c2ccc(NC(=O)c3ccc([N+](=O)[O-])o3)cc2Cl)CC1,-19.1%,–
CC(C)C(=O)NC(c1ccc(N(C)C)cc1)c1ccc2cccnc2c1O (stereo not given),-3.4%,–
CNC(=O)Oc1ccc2c(c1)[C@]1(C)CCN(C)[C@@H]1N2C,-4.26%,–
COc1cc2nc(N3CCN(C(=O)C4COc5ccccc5O4)CC3)nc(N)c2cc1OC (stereo not given),-37%,–
COc1cccc(N2CCN(S(=O)(=O)c3ccc(-n4cnnn4)cc3)CC2)c1,-8.09%,–
Cc1ccc(/C=[N+](\[O-])c2ccc(N(C)C)cc2)c2nsnc12,-70.6%,–
N=c1n(CC(=O)c2ccc([N+](=O)[O-])cc2)c2ccccc2n1Cc1ccccc1Cl,-10.2%,–
NC(=S)N/N=C/c1ncc(C(F)(F)F)cc1Cl,24.7%,–
O=C(NN1C(=O)c2ccccc2NC1c1ccc([N+](=O)[O-])o1)c1ccc([N+](=O)[O-])cc1 (stereo not given),3.4%,–
CSc1nsc(/C=C/Nc2cccc(Cl)c2)c1C#N,9.36%,–
COc1ccccc1N1CCN(CCN2C(=O)CC3(CCCC3)CC2=O)CC1,-17.9%,–
O=c1c2ccccc2nc(COc2ccccc2)n1/N=C/c1c[nH]c2ccccc12,1.28%,–
COc1cc2c(cc1C(F)(F)F)N(C(=O)Nc1cc(F)cc(-c3cccnc3)c1)CC2,24.3%,–
COc1ccc2c(C)nc(Nc3nc(-c4ccccc4)cc(=O)[nH]3)nc2c1,153%,–
O=C1CN(c2nc(-c3ccccc3)c3cc(Cl)ccc3n2)c2ccccc2N1,11.1%,–
Cc1ccc(C(C)C)c(OCc2ccc(C(=O)N/N=C/c3cccc(O)c3O)cc2)c1,-14%,–

SMILES,"activity change, negative = inhibition",Potency
O=C1C=C(Nc2ccc(Cl)cc2)C(=O)N1c1ccc(Cl)cc1,5.11%,–
C[n+]1cc2c3c(ccc2c2ccc4cc5c(cc4c21)OCO5)OCO3,0.425% [at 114 µM],–
CCC(=O)N1CCN(c2ccc(NC(=O)c3ccc([N+](=O)[O-])o3)cc2Cl)CC1,-16.6%,–
COc1nc(Nc2nc3ccccc3c(=O)[nH]2)nc2ccc(C)cc12,34.5%,–
Oc1c(N=Nc2ccccn2)ccc2ccccc12,–,11.2 µM (active)
CN(c1ccccc1)S(=O)(=O)c1nnc(NC(=O)c2ccccc2)s1,-8.51%,–
NC(=O)c1cc[n+](CC2=C(C(=O)O)N3C(=O)[C@@H](NC(=O)[C@@H](c4ccccc4)S(=O)(=O)[O-])[C@H]3SC2)cc1,-11.5% [at 114 µM],–
COc1ccc(NC(=O)CSc2nc3c(oc4ccccc43)c(=O)n2Cc2ccco2)cc1Cl,-5.96%,–
CCOn1c(=O)c[n+]([O-])c2ccccc21,17%,–
CCc1nnc(NC(=O)c2cccc(C(=O)Nc3nnc(CC)s3)n2)s1,31.5%,–
COc1ccc2c(C)cc(SCC(=O)N(C)C3CCS(=O)(=O)C3)nc2c1 (stereo not given),-7.23%,–
COCCNC(=S)N/N=C(\C)c1ccccc1O,-4.68%,–
CNc1nc(N2CCCN(C)CC2)nc2cc(OC)c(OC)cc12,-17.3%,–
Oc1ccc(Br)cc1C=Nc1ccc2c3c(cccc13)CC2,-34%,–
Nc1nc2ccc(Cl)cc2c2nc(-c3ccco3)nn12,-12.8% [at 114 µM],–
COc1ccc(C(=O)/C=C/Sc2nc3ccccc3o2)cc1,-5.53%,–
COc1ccc(NC(=O)c2ccc(-c3ccc(-c4noc(C)n4)cc3C)cc2)cc1N1CCN(C)CC1,–,28.2 µM (active)
O=C(CSc1cccc2cccnc12)N1CCCC1,15.3%,–
CC1=NN(c2nc3ccccc3[nH]2)C(=O)C1Cc1ccccc1 (stereo not given),-7.66%,–
O=C(CSc1cccc[n+]1[O-])c1ccccc1Br,-15.3%,–
